Records with an inconclusive call do not appear. Entries that show only a call come without a potency. Active and inactive are the calls of the source. Calls come from the whole dose curve; as a rule, active = well fitted inhibition curve with a large enough effect; inconclusive = small, poorly fitted or top-dose-only effect, or effect the other way; inactive = flat fitted curve, though single readings scatter.
These molecules were tested against Pyruvate kinase (Leishmania mexicana) (UniProt Q27686) (assay: Confirmation Assay for Inhibitors of Leishmania Mexicana Pyruvate Kinase (LmPK): for Probe SAR). Conditions: purified LmPK, ATP generation, Kinase-Glo luminescence; series mostly up to 57.5 µM.
Sequence of Pyruvate kinase (Leishmania mexicana) (Q27686 whole entry, looked up): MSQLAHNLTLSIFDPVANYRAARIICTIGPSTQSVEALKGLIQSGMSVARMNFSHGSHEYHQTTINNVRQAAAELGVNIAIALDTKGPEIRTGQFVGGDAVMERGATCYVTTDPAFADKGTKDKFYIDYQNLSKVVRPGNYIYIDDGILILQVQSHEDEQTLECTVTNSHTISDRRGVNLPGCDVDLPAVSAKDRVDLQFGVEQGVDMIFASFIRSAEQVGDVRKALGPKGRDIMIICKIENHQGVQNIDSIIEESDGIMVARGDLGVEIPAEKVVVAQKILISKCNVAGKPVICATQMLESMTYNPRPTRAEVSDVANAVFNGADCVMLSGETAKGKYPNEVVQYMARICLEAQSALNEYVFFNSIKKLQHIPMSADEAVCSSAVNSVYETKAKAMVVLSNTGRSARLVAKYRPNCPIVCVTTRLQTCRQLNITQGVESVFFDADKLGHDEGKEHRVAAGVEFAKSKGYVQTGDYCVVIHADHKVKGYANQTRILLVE
Text: NIH Chemical Genomics Center [NCGC] Malcolm Walkinshaw, Hugh Morgan, Linda Gilmore University of Edinburgh, UK MLPCN Grant: 1 R03 MH085697-01 NCGC Assay Overview: Pyruvate kinase (L. Mexicana) (LmPK) enzyme was supplied as a highly purified (>95% pure) sulphate-free preparation from University of Edinburgh, UK and assayed for its ability to generate ATP from ADP using phosphoenolpyruvate (PEP) as a substrate. ATP generation was detected in a coupled reaction by luciferase-mediated luminescence, an ATP-dependent process. Pyruvate kinase substrates, PEP and ADP, were present in the assay at Km and approximately 10-fold below Km respectively. The enzyme was assayed at an intermediate level of activity to screen for both inhibitors and activators.
NCGC Assay Protocol Summary: Three uL of enzyme mix (kept on ice) in assay buffer (50 mM Imidazole pH7.2, 50 mM KCl, 7 mM MgCl2, 0.01% Tween 20, 0.05% BSA) containing PEP (0.5 mM final concentration) and LmPK (0.1 nM final concentration) was dispensed into white solid bottom 1,536 well microtiter plates. 23 nL of compound were delivered by a pin tool and 1 uL of ADP mix in assay buffer (r.t; 0.1 mM final ADP concentration) was added. Plates were incubated at room temperature for 1 hour. Two uL of detection mix (Kinase-Glo, Promega; at 4 degree Celsius protected from light) was added and luminescence read by a ViewLux (Perkin Elmer) at 1 second exposure/plate. Data were normalized to the uninhibited and AC100 inhibition (no enzyme). To monitor activation, the first column contained a five-fold concentration of LmPK (0.5 nM).
O=C1c2ccccc2C(=O)N1C1CCCCC1 was tested, and the Potency was “inactive”. For Cc1ccc(NS(=O)(=O)c2ccc3c(c2)CCC(=O)N3)cc1C, the Potency was “inactive”. Cc1cc2c(s1)c1cnn(Cc3ccccc3F)c(=O)c1n2C was tested, and the Potency was “inactive”. In the case of O=S1(=O)N=C(Oc2ccccc2)c2ccccc21, the Potency is reported as 8.01 µM (active). In the case of Nc1ccc2c(c1)S(=O)(=O)NC2=O, the Potency is reported as “inactive”. With COC(=O)c1ccccc1S(=O)(=O)Nc1ccc(OC)cc1 the Potency was “inactive”. In the case of CCOc1ccc2c(c1)C(=O)C(c1cc(=O)c3ccccc3[nH]1)C2=O (stereo not given), the Potency is reported as “inactive”. For Cc1ccc(NS(=O)(=O)c2cc3c(cc2-c2ccco2)NC(=O)CO3)cc1C, the Potency was “inactive”. In the case of O=C1c2ccc3ccccc3c2C(=O)C1c1cc(=O)c2ccccc2[nH]1 (stereo not given), the Potency is reported as “inactive”. In the case of COC(=O)c1ccc2c(c1)S(=O)(=O)NC2=O, the Potency is reported as “inactive”. For O=C1c2ccccc2C(=O)N1c1nccs1, the Potency was “inactive”. For Cc1ccc(NS(=O)(=O)c2ccc3c(c2)CCC(C)(C)O3)cc1C, the Potency was “inactive”. In the case of Cc1sc(C)c2c1C(=O)NS2(=O)=O, the Potency is reported as “inactive”. In the case of COc1ccc(Nc2c(-c3ccc(C)o3)nc3ccccn23)cc1, the Potency is reported as “inactive”. O=S1(=O)N=C(Oc2ccccc2C(F)(F)F)c2ccccc21 was tested, and the Potency was 6.51 µM (active). For O=C1c2ccccc2C(=O)N1c1cc(=O)c2ccccc2[nH]1, the Potency was 3.26 µM (active). O=C1c2ccccc2C(=O)N1c1ncccc1O was tested, and the Potency was “inactive”. In the case of Cc1ccc2nc(-c3ccc(C)o3)c(NC3CCCC3)n2c1, the Potency is reported as “inactive”. With Cc1ccc(NS(=O)(=O)c2cc3c(cc2-c2ccccc2)NC(=O)CO3)cc1C the Potency was “inactive”. In the case of Cc1ccc(C)c(NC2=NS(=O)(=O)c3ccccc32)c1, the Potency is reported as “inactive”. In the case of Cc1ccc(NS(=O)(=O)c2cc3c(cc2-c2ccsc2)NC(=O)CO3)cc1C, the Potency is reported as “inactive”. Cc1ccc(OC2=NS(=O)(=O)c3ccccc32)cc1 was tested, and the Potency was 12.5 µM (active). COc1ccc(N2C(=O)c3ccccc3C2=O)cc1 was tested, and the Potency was “inactive”. For COc1ccc(-c2nc3cccc(C)n3c2Nc2ccc(C)cc2)cc1, the Potency was “inactive”. With Cc1ccc(NS(=O)(=O)c2ccc3[nH]c(=O)[nH]c3c2)cc1C the Potency was “inactive”. In the case of Cc1ccc2nc(-c3ccc(C)o3)c(Nc3ccccc3)n2c1, the Potency is reported as “inactive”. With CC(C)(C)c1ccc(SC2=NS(=O)(=O)c3ccccc32)cc1 the Potency was 3.26 µM (active). For O=C1NS(=O)(=O)c2ccccc21, the Potency was “inactive”. With COc1cccc(N2C(=O)c3ccccc3C2=O)c1 the Potency was “inactive”. In the case of CCNc1cccc(S(=O)(=O)N2CCN(S(=O)(=O)c3ccc4c(c3)OCCO4)CC2)c1, the Potency is reported as “inactive”. In the case of Cc1ccc(-c2nc3cccc(C)n3c2Nc2ccc(F)cc2)o1, the Potency is reported as “inactive”. COc1ccccc1OC1=NS(=O)(=O)c2ccccc21 was tested, and the Potency was 4.31 µM (active). Cc1ccc(Nc2c(-c3ccc(C)o3)nc3cccc(C)n23)cc1 was tested, and the Potency was “inactive”. With CNc1cccc(S(=O)(=O)N2CCN(S(=O)(=O)c3ccc4c(c3)OCCO4)CC2)c1 the Potency was “inactive”. With CC(=O)Nc1ccc(OC2=NS(=O)(=O)c3ccccc32)cc1 the Potency was 4.11 µM (active). Cc1ccc2nc(-c3cccs3)c(Nc3ccccc3)n2c1 was tested, and the Potency was “inactive”. For O=S1(=O)N=C(Oc2ccc3ccccc3c2)c2ccccc21, the Potency was 4.11 µM (active). For O=C1c2ccccc2C(=O)N1c1ccc(O)cc1, the Potency was “inactive”. For Cc1ccccc1Nc1c(-c2ccccc2)nc2cccc(C)n12, the Potency was “inactive”. N#Cc1cccnc1SC1=NS(=O)(=O)c2ccccc21 was tested, and the Potency was 16.3 µM (active).

Source: PubChem BioAssay AID2561 (National Center for Advancing Translational Sciences (NCATS), 2010)
Potency is the fitted concentration of half-maximal effect.
